# High-throughput results: PubChem, National Center for Advancing Translational Sciences (NCATS)
# G9a block: qHTS Assay for Inhibitors of Histone Lysine Methyltransferase G9a; Histone-lysine N-methyltransferase EHMT2 (Homo sapiens), Q96KQ7; G9a H3K9 monomethylation, AlphaScreen, 2 h; 350,000 compounds, 8.8% hits; Potency, µM (highest dose often 102 µM), inactives show top-dose activity, negative = inhibition, actives largely listed as inhibitors; note: potency is the fitted concentration of half-maximal effect; % is set by controls: 0 for no effect and ±100 for the full control effect; nearly all actives have a fitted effect of over 75% in size
# Target sequence (Q96KQ7 913-1193 limits assumed): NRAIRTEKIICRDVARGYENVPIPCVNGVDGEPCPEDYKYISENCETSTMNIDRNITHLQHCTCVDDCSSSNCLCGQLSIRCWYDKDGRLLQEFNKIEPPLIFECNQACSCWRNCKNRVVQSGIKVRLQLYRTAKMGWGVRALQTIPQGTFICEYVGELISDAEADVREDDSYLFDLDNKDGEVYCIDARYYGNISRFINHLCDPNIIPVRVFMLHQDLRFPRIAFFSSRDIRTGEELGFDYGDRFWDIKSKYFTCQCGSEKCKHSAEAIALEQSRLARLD
#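 Chemiluminescent proximity detection of H3K9 monomethylation, read after 10 min bead incubation in the dark. Reaction: 20 nM G9a, 500 nM biotin-H3K9 peptide, 20 uM SAM cofactor, 2 h, room temperature, following 15 min enzyme-compound preincubation.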
# L3MBTL1 inh-1: qHTS Assay for the Inhibitors of L3MBTL1; Lethal(3)malignant brain tumor-like protein 1 (Homo sapiens), Q9Y468; AlphaScreen L3MBTL1–H3K9me1 peptide binding; Potency, µM (highest dose often 57.1 µM), inactives show top-dose activity, negative = inhibition, usual class: inhibitors; 230,000 compounds, 0.66% hits; AID 485360, 2010; note: potency is the fitted concentration of half-maximal effect; % is set by controls: 0 for no effect and ±100 for the full control effect; nearly all actives have a fitted effect of over 60% in size
#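 L3MBTL1 50 nM + b-AHA-H3(1-15)K9me1 75 nM, 30 min RT; compound added, 30 min RT; streptavidin donor/Ni-chelate acceptor beads 10 ug/mL each final, 30 min RT dark; AlphaScreen read.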
# Sfp inh: qHTS Assay for Inhibitors of Bacillus subtilis Sfp phosphopantetheinyl transferase (PPTase); Biochemical Sfp PPTase activity, qHTS; AID 1490, 2009; 4'-phosphopantetheinyl transferase ffp (Bacillus subtilis), Q9F4F7; Potency, µM, without a hit: largest response in the series, negative = inhibition, usual class: inhibitors; 310,000 compounds, 3.5% hits;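 note: the enzyme is Sfp with the accession as filed and its product quenches rhodamine fluorescence; potency is the fitted concentration of half-maximal effect; 0% = enzyme reaction without inhibitor and -100% = no enzyme wells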
#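 Sfp 15 nM + cpd, 15 min RT; start w/ rhodamine-CoA 5 uM, BHQ-2-YbbR 12.5 uM (final); 50 mM Hepes pH 7.6, 10 mM MgCl2, 0.01% NP-40, 0.01% BSA; read 525/598 nm at 0 and 30 min.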
# BAZ2B inh: qHTS Assay for Inhibitors of BAZ2B | AlphaScreen BAZ2B-H3K14Ac peptide displacement | Potency, µM (titrated, usually from 114 µM), for inactives: at the top dose activity change, negative = inhibition, usual class: inhibitors | Bromodomain adjacent to zinc finger domain protein 2B (Homo sapiens), Q9UIF8 | AID 504333, 2011 | 360,000 compounds, 4.4% hits; note: potency is the fitted concentration of half-maximal effect; % is set by controls: 0 for no effect and ±100 for the full control effect; nearly all actives have a fitted effect of over 60% in size
#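 AlphaScreen displacement: compounds (up to 110uM) incubated 30 min at room temperature with a preformed 50 nM BAZ2B/50 nM biotinylated H3K14Ac peptide complex in PBS pH 7.4 with Tween-20. Donor and acceptor beads at 10 ug/mL final added, 20 min light-protected before reading.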
# HP1b chromo inh: HTS for Inhibitors of HP1-beta Chromodomain Interactions with Methylated Histone Tails | Chromobox protein homolog 1 (Homo sapiens), P83916 | AlphaScreen HP1-beta / biotin-H3K9me3 peptide binding | Potency, µM (titrated, usually from 114 µM), without a hit: at the highest dose activity change, negative = inhibition, usual class: inhibitors | 390,000 compounds, 0.56% hits | AID 540317, 2011; note: potency is the fitted concentration of half-maximal effect; nearly all actives have a fitted effect of over 70% in size
# Target sequence (P83916 whole entry, looked up): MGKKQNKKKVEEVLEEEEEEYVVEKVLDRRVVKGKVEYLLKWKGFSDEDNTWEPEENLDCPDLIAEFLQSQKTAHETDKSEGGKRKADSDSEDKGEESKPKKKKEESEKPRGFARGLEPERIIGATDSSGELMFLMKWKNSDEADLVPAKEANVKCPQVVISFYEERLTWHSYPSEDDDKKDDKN
#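 HP1-beta protein (50 nM final) preincubated 30 min at room temperature with biotinylated H3(1-18)K9me3 peptide (50 nM) in PBS pH 7.4, 0.01% Tween-20, then compound added for 30 min. AlphaScreen streptavidin donor/nickel chelate acceptor beads (10 ug/mL final), 30 min dark, luminescence read.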
# JMJD2A Tudor: qHTS Assay for Inhibitors of JMJD2A-Tudor Domain; 390,000 compounds, 4.4% hits; Lysine-specific demethylase 4A (Homo sapiens), O75164; AID 504339, 2011; AlphaScreen JMJD2A-Tudor / H3K4me3 peptide binding; Potency, µM (titrated, usually from 114 µM), for the others: top-dose activity change, negative = inhibition, hits mostly inhibitors; note: potency is the fitted concentration of half-maximal effect; % is set by controls: 0 for no effect and ±100 for the full control effect; nearly all actives have a fitted effect of over 50% in size
# L3MBTL1 inh-2: qHTS Assay for the Inhibitors of L3MBTL1: Hit Validation; shares compounds with L3MBTL1 inh-1; L3MBTL1 methyl-lysine binding inhibition, biochemical qHTS; Potency, µM, actives largely listed as inhibitors; 500 compounds, 91% hits; AID 540279, 2011; note: potency is the fitted concentration of half-maximal effect; nearly all actives have a fitted effect of over 70% in size
# L3MBTL1 ctr: qHTS Assay for the Inhibitors of L3MBTL1: Hit Validationin AlphaScreen Counterscreen. shares compounds with L3MBTL1 inh-1. AlphaScreen counterscreen, signal inhibition. Potency, µM (top dose mostly 57.1 µM), inactives show at the top dose activity change, negative = inhibition, usual class: inhibitors. 500 tested, under 10 active; note: potency is the fitted concentration of half-maximal effect; 0% is about no effect
# ME-1 growth: qHTS Assay for Compounds Blocking the Interaction Between CBF-beta and RUNX1 for the Treatment of Acute Myeloid Leukemia: ME-1 cellular proliferation; shares compounds with BAZ2B inh; ME-1 cell proliferation, ATP luminescence, 48 h; Potency, µM (top dose mostly 56.1 µM), without a hit: at the highest dose activity change, negative = inhibition, actives largely listed as inhibitors; 140 compounds, 20% hits; AID 504370, 2011
# JMJD2E inh: Confirmation qHTS Assay for Inhibitors of Human Jumonji Domain Containing 2E (JMJD2E). shares compounds with JMJD2A Tudor. Recombinant JMJD2E, FDH-coupled NADH fluorescence (FDH is formaldehyde dehydrogenase). Potency, µM (doses to about 56.8 µM), for the others: top-dose activity change, negative = inhibition, usual class: inhibitors. 140 compounds, 93% hits. AID 2677, 2010
# FDH counter: Counterscreen for JMJD2E Inhibitors: qHTS Assay for Inhibitors of Formaldehyde Dehydrogenase (FDH) | shares compounds with JMJD2A Tudor | FDH enzyme assay, NADH fluorescence kinetic | Potency, µM (doses to about 56.7 µM), for inactives: top-dose activity, negative = inhibition, usual class: inhibitors | 140 compounds, 10% hits | AID 2680, 2010
# Numbers without * were called inactive; ? = inconclusive; . = no result given; [ ] = another dose, or the depositor's remark. This is a sample that favours compounds with a hit; in the whole collection about 12% have one here. Calls come from the whole dose curve; as a rule, active = well fitted curve in the direction sought with a large enough effect; inconclusive = small, poorly fitted or top-dose-only effect, or another doubt; inactive = no such curve, though single readings can be large; an effect the other way counts as inactive or inconclusive.
SMILES,G9a block,L3MBTL1 inh-1,Sfp inh,BAZ2B inh,HP1b chromo inh,JMJD2A Tudor,ME-1 growth,others
Oc1ccccc1/C=N/Nc1ncc(Br)cn1,12.0%[59 µM],-5.2%,17.2%,-33.2%,30.0%,-11.7%,35.5µM*,
CN(C)CCc1c[nH]c2ccc(CC3COC(=O)N3)cc12 (stereo not drawn),6.5%[2.33 µM],.,16.2%,.,.,.,-5.6%,
Cc1c(C(=O)NCc2ccccc2Cl)sc2nc3n(c(=O)c12)CCC3,-29.0%[59 µM],.,.,-38.1%,10.0%,-22.7%,.,
COc1ccc(CNC(=O)CCc2cn(C)c3ccccc23)cc1,-33.4%[59 µM],.,.,?,9.6%,-27.5%,.,
COc1ccc(NC(=O)CC2C(=O)N(c3ccccc3)C(=O)N2CCc2sccc2C)cc1 (stereo not drawn),2.4%[59 µM],.,.,-11.1%,45.1%,-11.6%,.,
Cc1cc(C(=O)NC2Cc3ccccc3C2)c(C)o1,.,-0.2%,-4.8%,-12.2%,14.8%,-16.9%,-39.0%[25.6 µM],
Cc1c2c(c(O)c3c(O)cccc13)C(=O)O[C@H]2C1C(N(C)C)C(O)=C(C(N)=O)C(=O)[C@H]1O (stereo partly drawn),.,.,?,.,.,.,-13.5%,
O=c1[nH]cc(I)cc1I,-2.4%,6.6%,22.4µM*,3.2%,45.6%,-3.5%,-4.9%[25.6 µM],
Cc1cc(Nc2ccc(Br)c(C)c2)n2nc(-c3ccco3)nc2n1,-9.7%[59 µM],.,.,-6.2%,18.9%,-22.8%,.,
Cc1nnc2c(N3CCN(c4ccc(F)cc4)CC3)nc3ccc(C(=O)c4ccccc4)cc3n12,18.9%[59 µM],.,.,-8.4%,58.6%,-5.5%,.,
CCN(CC)C(=O)Nc1ccc(OC[C@H](O)CNC(C)(C)C)c(C(C)=O)c1,-44.9%[12.7 µM],.,27.4%,.,.,.,.,
CCNC1=C(Cl)C(=O)c2ccccc2C1=O,?,.,-7.2%,35.5µM*,?,50.1µM*,?,
Cc1ccnc(NC(c2cccnc2)c2ccc3cccnc3c2O)c1 (stereo not drawn),6.31µM*,12.6µM*,?,7.08µM*,?,22.4µM*,.,L3MBTL1 inh-2=10.6*;L3MBTL1 ctr=-91.3%;JMJD2E inh=31.6µM*;FDH counter=?
